Screening results as filed in PubChem.
The list is not random: actives were taken first. Their share in the collection is about 3.4%.
FBW7 act: FBW7 E3 ligase activators, primary screen, biochemical, AlphaScreen, human; F-box/WD repeat-containing protein 7 (Homo sapiens), Q969H0; actives 0.13% (n = 650,000); normalized activity (activation), % at 26.1 µM; AlphaScreen FBW7–phospho-cyclin E peptide binding, activator screen; in the data active = normalized activity above about 1.9%;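 note: purified mutant Fbw7 with reduced substrate affinity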
TEAD-YAP inh: TEAD-YAP interaction inhibition, primary screen, TEAD-YAP interaction inhibitor project, luminescence, HEK-TIYL cells. TEAD-Gal4/YAP UAS-luciferase luminescence. inhibition, % at 9.12 µM. actives 1.4% (n = 640,000). AID 1259422, 2018; in the data active = inhibition above about 32%;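 note: 0% = median of test compound wells and 100% = reference inhibitor wells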
MITF primary: MITF inhibitors, primary screen, biochemical, AlphaScreen, human | actives 0.91% (n = 650,000) | inhibition, % at 2.6 µM | AlphaScreen MITF homodimerization, bead proximity signal | Microphthalmia-associated transcription factor (Homo sapiens), O75030 | AID 1259374, 2018; in the data active = inhibition above about 50%;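 note: 0% = vehicle wells with protein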
Target sequence (O75030 whole entry, looked up): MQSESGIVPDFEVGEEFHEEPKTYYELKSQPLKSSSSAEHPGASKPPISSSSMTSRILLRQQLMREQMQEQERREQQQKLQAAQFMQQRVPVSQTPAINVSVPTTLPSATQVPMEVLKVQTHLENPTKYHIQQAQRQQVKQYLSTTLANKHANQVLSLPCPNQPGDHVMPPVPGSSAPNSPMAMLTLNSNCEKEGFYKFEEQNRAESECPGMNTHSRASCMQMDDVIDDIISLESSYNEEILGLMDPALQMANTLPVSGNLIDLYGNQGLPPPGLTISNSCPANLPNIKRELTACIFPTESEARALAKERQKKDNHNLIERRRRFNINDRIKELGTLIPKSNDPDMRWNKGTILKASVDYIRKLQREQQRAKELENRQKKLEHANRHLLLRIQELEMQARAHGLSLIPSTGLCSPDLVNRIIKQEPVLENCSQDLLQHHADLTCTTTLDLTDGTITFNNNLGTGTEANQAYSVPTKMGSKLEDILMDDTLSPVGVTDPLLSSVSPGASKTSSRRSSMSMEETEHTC
GPR151 activ: activators of human GPR151, primary screen, cell-based, PathHunter beta-arrestin, luminescence; G-protein coupled receptor 151 (Homo sapiens), Q8TDV0; PathHunter beta-arrestin GPR151 cells; activation, % at 11.2 µM; actives 1% (n = 650,000); AID 1508602, 2020; in the data active = activation above about 4.9%;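 note: 0% = median of compound wells and 100% = cells with positive control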
MITF confirm: MITF inhibitors, retest of hits, confirmation, biochemical, AlphaScreen, triplicate; shares compounds with MITF primary; AlphaScreen MITF homodimerization, biotin/His-MITF beads; inhibition, % at 2.6 µM; actives 16% (n = 4,700); AID 1259372, 2018;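 active = inhibition above a cutoff derived from the DMSO control wells, cut at about 28% in these data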;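 note: 0% = MITF dimer wells with DMSO only; inhibitors lower the bead chemiluminescence by keeping MITF from dimerizing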
AS interf DR: AlphaScreen optical interference compounds, dose response, counter-screen, biochemical, HTS | shares compounds with MITF primary | AlphaScreen optical interference counterscreen, cell-free | IC50, µM | actives 6% (n = 480) | AID 1259373, 2018; call rule not given here
AS interf ctr: AlphaScreen optical interference compounds, counter-screen for MITF inhibitor project, biochemical, triplicate. actives 7.6% (n = 4,700). LysRS AlphaScreen counterscreen, signal interference. shares compounds with MITF primary. inhibition, % at 2.6 µM;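 active = inhibition above a cutoff derived from the DMSO control wells, cut at about 30% in these data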
* hit, by the source's call; . = no result shown.

SMILES	FBW7 act	TEAD-YAP inh	MITF primary	GPR151 activ	MITF confirm	AS interf ctr	others
O=C(O)c1cccc(-n2cccc2/C=C2/NC(=O)N(c3cccc(Cl)c3)C2=O)c1	0	5	21	0	.	.
Cc1ccc(-n2[nH]c(C)c(/C=N/c3ccccn3)c2=O)cc1	0	5	-7	-3	.	.
C=CCSc1nc2sc3c(c2c(=O)n1-c1ccc(C)cc1)CC(C)(CC)OC3 (configuration not stated)	0	-3	4	0	.	.
O=C(CSc1nc2ccsc2c(=O)n1-c1ccccc1)Nc1ccccc1Cl	0	7	2	1	.	.
COc1ccc2oc(C(=O)c3ccc(Cl)cc3)c(N)c2c1	1	-87	14	0	.	.
CC(C)c1ccc(OCCCCN2CCNCC2)cc1	0	11	62*	-2	-2	12
CCCCN(C)c1nnc(NC(=O)Nc2ccc(CC(=O)OCC)cc2)s1	0	2	7	0	.	.
CSc1cccc(NC(=O)CN(c2ccc3c(c2)OCO3)S(C)(=O)=O)c1	0	-2	-8	0	.	.
O=C(CN1CCC(N2CCCCC2)CC1)c1ccc2c(c1)OCCO2	0	-6	58*	3	11	16
CN(C)CCCNC(=O)c1cccc(CN(C(=O)c2nc3ccc(-c4cn[nH]c4)cc3s2)C2CC2)c1	1	-3	60*	-1	50*	14	AS interf DR=>6.5
CCOC(=O)c1cc2c(c(CSc3nc4ccccc4c(=O)n3Cc3cccs3)c1)OCOC2	0	-9	1	1	.	.
CCOC(=O)c1cnc(-n2[nH]c3c(c2=O)CCCC3)[nH]c1=O	0	8	88*	-2	47*	64*
COc1ccc(C2=NN(C(=O)c3cccs3)C(c3ccccc3F)C2)cc1OC (configuration not stated)	0	-3	-3	0	.	.
CN(C)c1ccc(-c2nccnc2NS(=O)(=O)c2ccc(Cl)cc2)cc1	-1	1	-10	1	.	.
CN=C1SC(CC(=O)Nc2ccc(C)cc2C)C(=O)N1C (configuration not stated)	0	2	5	2	.	.
COc1cc(OC)cc(C(=O)N2CCN(Cc3ccncc3)CC2)c1	0	9	84*	1	4	4
C=CCc1ccc(O)c(-c2cc(CC=C)ccc2O)c1	1	0	14	0	.	.
Cc1c(Cl)cccc1NC(=O)C1CCCN(c2nnc(N3CCCC3=O)s2)C1 (configuration not stated)	0	-2	-4	-2	.	.
C=CCN(CC=C)C(=O)C1CCN(Cc2cc(Br)c(O)c(OC)c2)CC1	1	-4	69*	0	-13	-4
CCN1CCN(S(=O)(=O)/C=C/c2ccccc2)CC1	0	2	74*	0	-10	-5
O=C(O)c1ccc(-n2cccc2/C=C2/NC(=O)N(c3ccc(Cl)cc3)C2=O)cc1	0	-15	55*	0	74*	34*
C=CCN=C(CC)C1=C(O)CC(C)(C)CC1=O	0	-3	1	-1	.	.
CC(C)(C)C(=O)Oc1ccc2c(c1)O/C(=C\c1ccncc1)C2=O	0	4	6	0	.	.
COc1cccc(OC)c1OCCOc1ccccc1F	0	-17	22	0	.	.
O=C(Nc1nn[nH]n1)C12CC3CC(C1)CC(c1ccccc1)(C3)C2	1	8	53*	-2	10	18
SMILES	FBW7 act	TEAD-YAP inh	MITF primary	GPR151 activ	MITF confirm	AS interf ctr	others
COCCNC(=O)COC(=O)c1cc(-c2ccco2)nc2ccccc12	0	2	72*	1	69*	-9	AS interf DR=>6.6
CCOC(=O)c1ccc(N=Cc2ccc(O)cc2)cc1	0	13	19	-1	.	.
C=CCn1c(SCC(=O)O)nc2sc(C)c(C)c2c1=O	0	0	81*	-1	4	23
O=C(c1ccccc1F)N1CCN(Cc2ccc3c(c2)OCO3)CC1	0	15	51*	-1	-1	-5
Cc1ccc(-c2nnc(Nc3ccc(Cl)c(Cl)c3)c3ccccc23)cc1S(=O)(=O)NCCO	0	-10	89*	-1	3	8
O=C1NC(=O)/C(=C\c2cccn2-c2ccc(C(=O)O)cc2)N1	0	13	66*	-1	9	-5
NC(=O)CSc1nc2ccccc2n1CC(=O)N1CCOCC1	0	-6	62*	2	13	14
O=C(CNC1CCCCC1)Nc1c2c(nc3c1CCC3)CCCC2	0	3	74*	0	-12	-3
Cc1ccc(C(C)C)cc1OCCNC(C)C	1	6	89*	-2	1	4
O=C(N/N=C/c1ccc([N+](=O)[O-])s1)c1cc2ccccc2cc1O	0	-12	2	0	.	.
Cc1ncc(CO)c(/C=N/Nc2ccc(C(F)(F)F)cn2)c1O	-1	30	58*	4	23	100*
Cc1ccc2cc(N)ccc2n1	0	-5	6	0	.	.
COc1ccc(CN2CCN(Cc3ccc(C)cc3)CC2)c(OC)c1	-1	-15	79*	-1	0	9
COc1ccc(Br)cc1CN1CCN(S(=O)(=O)Cc2ccccc2)CC1	0	16	62*	-1	6	26
CC(C)CC(=O)Nc1ccc(Cl)c([N+](=O)[O-])c1	0	4	6	1	.	.
CN(C)[C@@H]1C(=O)C(C(=O)NCN2CCCC2)=C(O)[C@@]2(O)C(=O)C3=C(O)c4c(O)cccc4[C@@](C)(O)C3CC12 (some centres not stated)	0	-3	72*	1	78*	8	AS interf DR=>6.5
COc1ccccc1C(=O)NC1CCCCC1NC(=O)c1ccccc1OC (configuration not stated)	0	3	23	2	.	.
O=C(NC(=O)N1CCCCC1)c1ccc(Cl)cc1	0	9	1	-1	.	.
Cc1ccc2[nH]c(=O)c(CN(CCCO)C(=O)c3ccc(Cl)cc3)cc2c1	0	-2	8	0	.	.
C=CCc1cc(C)ccc1OCCCN1CCOCC1	0	5	72*	4	-12	38*
